Data from PubChem BioAssay AID1159580 (chemical genetic matrix, 2015).
Screen size: about 5,500 compounds; about 2,000 (36%) were called active. Inconclusive results (about 18%) are left out. Cut-off read from the data, not from the text of the source: active = normalized growth mostly below about 0.91 (no sharp cut-off); inconclusive = no clear call, values can overlap the other calls; inactive = mostly above about 0.92. The list shows a part of the results.

Assay: chemical genetic growth profiling, strain panel (AID 1159580);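 note: tested at 20 µM; growth read once vehicle control cultures reached saturation at 30 °C; 1 = growth at the plate median or of vehicle wells; lower values mean less growth of the strain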
Conditions: growth OD

Measured: normalized growth

CC(=O)OC1CCC2(C)C(CC(OC(C)=O)C3(C)C4=CC(=O)OC(c5ccoc5)C4(C)CCC23)C1(C)C (stereo unspecified)
inactive: S. cerevisiae deletion strains, locus YAL013W, strain DEP1, stronger effect = lower value 0.989 | S. cerevisiae deletion strains, locus YBR021W, strain FUR4, stronger effect = lower value 1.02 | S. cerevisiae deletion strains, locus YBR229C, strain ROT2, stronger effect = lower value 1 | S. cerevisiae deletion strains, locus YCL029C, strain bik1, stronger effect = lower value 0.995 | S. cerevisiae deletion strains, locus YDL035C, strain GPR1, stronger effect = lower value 0.972 | S. cerevisiae deletion strains, locus YDL074C, strain BRE1, stronger effect = lower value 0.791 | S. cerevisiae deletion strains, locus YDL101C, strain DUN1, stronger effect = lower value 0.995 | S. cerevisiae deletion strains, locus YDL134C, strain PPH21, stronger effect = lower value 0.989 | S. cerevisiae deletion strains, locus YDL185W, strain tfp1, stronger effect = lower value 0.963 | S. cerevisiae deletion strains, locus YDL192W, strain arf1, stronger effect = lower value 0.998 | S. cerevisiae deletion strains, locus YDR101C, strain arx1, stronger effect = lower value 1.01 | S. cerevisiae deletion strains, locus YDR150W, strain NUM1, stronger effect = lower value 0.98 | S. cerevisiae deletion strains, locus YDR162C, strain NBP2, stronger effect = lower value 1.01 | S. cerevisiae deletion strains, locus YDR318W, strain mcm21, stronger effect = lower value 0.992 | S. cerevisiae deletion strains, locus YDR388W, stronger effect = lower value 1 | S. cerevisiae deletion strains, locus YDR502C, strain sam2, stronger effect = lower value 1.01 | S. cerevisiae deletion strains, locus YEL061C, strain CIN8, stronger effect = lower value 1.01 | S. cerevisiae deletion strains, locus YER110C, stronger effect = lower value 1 | S. cerevisiae deletion strains, locus YER155C, strain BEM2, stronger effect = lower value 0.997 | S. cerevisiae deletion strains, locus YER167W, strain BCK2, stronger effect = lower value 0.994 | S. cerevisiae deletion strains, locus YGL078C, strain dbp3, stronger effect = lower value 0.993 | S. cerevisiae deletion strains, locus YGL086W, strain mad1, stronger effect = lower value 0.969 | S. cerevisiae deletion strains, locus YGL248W, strain PDE1, stronger effect = lower value 1.01 | S. cerevisiae deletion strains, locus YGR078C, strain PAC10, stronger effect = lower value 0.948 | S. cerevisiae deletion strains, locus YGR135W, strain pre9, stronger effect = lower value 1.04 | S. cerevisiae deletion strains, locus YGR229C, strain SMI1, stronger effect = lower value 0.986 | S. cerevisiae deletion strains, locus YGR252W, strain gcn5, stronger effect = lower value 0.961 | S. cerevisiae deletion strains, locus YHR030C, strain SLT2, stronger effect = lower value 0.998 | S. cerevisiae deletion strains, locus YHR079C, strain IRE1 (second series), stronger effect = lower value 0.972 | S. cerevisiae deletion strains, locus YHR094C, strain hxt1, stronger effect = lower value 0.989 | S. cerevisiae deletion strains, locus YHR129C, strain ARP1, stronger effect = lower value 1 | S. cerevisiae deletion strains, locus YHR200W, strain rpn10, stronger effect = lower value 1 | S. cerevisiae deletion strains, locus YIL066C, strain RNR3, stronger effect = lower value 0.973 | S. cerevisiae deletion strains, locus YIL073C, strain SPO22, stronger effect = lower value 0.882 | S. cerevisiae deletion strains, locus YIL125W, strain kgd1, stronger effect = lower value 1 | S. cerevisiae deletion strains, locus YIR030C, strain dcg1, stronger effect = lower value 1 | S. cerevisiae deletion strains, locus YJL095W, strain BCK1, stronger effect = lower value 1.01 | S. cerevisiae deletion strains, locus YJL134W, strain LCB3, stronger effect = lower value 1 | S. cerevisiae deletion strains, locus YJL168C, strain set2, stronger effect = lower value 1 | S. cerevisiae deletion strains, locus YJL187C, strain SWE1 (second series), stronger effect = lower value 0.994 | S. cerevisiae deletion strains, locus YJR043C, strain POL32, stronger effect = lower value 0.997 | S. cerevisiae deletion strains, locus YJR075W, strain HOC1, stronger effect = lower value 1.01 | S. cerevisiae deletion strains, locus YKL009W, strain mrt4, stronger effect = lower value 0.988 | S. cerevisiae deletion strains, locus YKL068W, stronger effect = lower value 0.982 | S. cerevisiae deletion strains, locus YKL085W, strain MDH1 (second series), stronger effect = lower value 0.994 | S. cerevisiae deletion strains, locus YKL085W, strain MDH1, stronger effect = lower value 0.994 | S. cerevisiae deletion strains, locus YKL190W, strain CNB1, stronger effect = lower value 0.977 | S. cerevisiae deletion strains, locus YKR001C, strain vps1, stronger effect = lower value 0.974 | S. cerevisiae deletion strains, locus YLR039C, strain RIC1, stronger effect = lower value 0.986 | S. cerevisiae deletion strains, locus YLR058C, strain SHM2, stronger effect = lower value 0.989 | S. cerevisiae deletion strains, locus YLR102C, strain apc9, stronger effect = lower value 0.995 | S. cerevisiae deletion strains, locus YLR262C, strain YPT6, stronger effect = lower value 0.954 | S. cerevisiae deletion strains, locus YLR268W, strain sec22, stronger effect = lower value 1.03 | S. cerevisiae deletion strains, locus YLR330W, strain CHS5, stronger effect = lower value 0.995 | S. cerevisiae deletion strains, locus YLR342W, strain FKS1 (second series), stronger effect = lower value 0.996 | S. cerevisiae deletion strains, locus YLR371W, strain rom2, stronger effect = lower value 0.983 | S. cerevisiae deletion strains, locus YLR418C, strain cdc73, stronger effect = lower value 1.01 | S. cerevisiae deletion strains, locus YML016C, strain PPZ1, stronger effect = lower value 1 | S. cerevisiae deletion strains, locus YML032C, strain rad52, stronger effect = lower value 0.986 | S. cerevisiae deletion strains, locus YML124C, strain tub3, stronger effect = lower value 1 | S. cerevisiae deletion strains, locus YMR078C, strain ctf18, stronger effect = lower value 1 | S. cerevisiae deletion strains, locus YMR223W, strain ubp8, stronger effect = lower value 0.99 | S. cerevisiae deletion strains, locus YMR263W, strain SAP30, stronger effect = lower value 0.982 | S. cerevisiae deletion strains, locus YMR307W, strain GAS1, stronger effect = lower value 0.924 | S. cerevisiae deletion strains, locus YNL067W, strain RPL9B, stronger effect = lower value 0.99 | S. cerevisiae deletion strains, locus YNL128W, strain TEP1, stronger effect = lower value 1 | S. cerevisiae deletion strains, locus YNL153C, strain GIM3, stronger effect = lower value 0.989 | S. cerevisiae deletion strains, locus YNL233W, strain BNI4, stronger effect = lower value 1 | S. cerevisiae deletion strains, locus YNL250W, strain rad50, stronger effect = lower value 0.985 | S. cerevisiae deletion strains, locus YNL271C, strain bni1, stronger effect = lower value 1 | S. cerevisiae deletion strains, locus YNL298W, strain CLA4, stronger effect = lower value 1.01 | S. cerevisiae deletion strains, locus YNL307C, strain MCK1, stronger effect = lower value 0.995 | S. cerevisiae deletion strains, locus YNL322C, strain KRE1, stronger effect = lower value 0.992 | S. cerevisiae deletion strains, locus YNR052C, strain pop2, stronger effect = lower value 0.999 | S. cerevisiae deletion strains, locus YOL006C, strain TOP1, stronger effect = lower value 0.937 | S. cerevisiae deletion strains, locus YOL012C, strain htz1 1.25 | S. cerevisiae deletion strains, locus YOL147C, strain pex11, stronger effect = lower value 0.995 | S. cerevisiae deletion strains, locus YOR061W, strain CKA2, stronger effect = lower value 0.996 | S. cerevisiae deletion strains, locus YOR069W, strain VPS5, stronger effect = lower value 0.998 | S. cerevisiae deletion strains, locus YOR136W, strain idh2, stronger effect = lower value 1 | S. cerevisiae deletion strains, locus YOR144C, strain elg1, stronger effect = lower value 0.994 | S. cerevisiae deletion strains, locus YOR184W, strain ser1, stronger effect = lower value 0.976 | S. cerevisiae deletion strains, locus YOR316C, strain cot1, stronger effect = lower value 1 | S. cerevisiae deletion strains, locus YPL055C, strain LGE1, stronger effect = lower value 0.908 | S. cerevisiae deletion strains, locus YPL241C, strain CIN2, stronger effect = lower value 0.987 | S. cerevisiae deletion strains, locus YPR119W, strain clb2, stronger effect = lower value 1 | S. cerevisiae deletion strains, locus YPR141C, strain kar3, stronger effect = lower value 0.998 | S. cerevisiae deletion strains, locus YPR163C, strain tif3, stronger effect = lower value 0.999 | S. cerevisiae deletion strains, locus YPR167C, strain met16, stronger effect = lower value 1 | S. cerevisiae deletion strains, strain wtn01, stronger effect = lower value 0.999 | S. cerevisiae strains, strain wild type, stronger effect = lower value 0.996
